pPAFAH FP inh: inhibitors of human plasma PAF acetylhydrolase (pPAFAH); Q13093; recombinant pPAFAH, FP-rhodamine probe fluorescence polarization; inhibition, % at 3.39 µM; 330,000 compounds, 1.5% hits;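 active = inhibition above the mean inhibition across the screen plus 3 SD, cut at about 25% in these data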;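 also: inhibitors block binding of the rhodamine activity-based probe so polarization drops; 0% = enzyme with DMSO and 100% = wells lacking pPAFAH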
Target sequence (Q13093 whole entry, looked up): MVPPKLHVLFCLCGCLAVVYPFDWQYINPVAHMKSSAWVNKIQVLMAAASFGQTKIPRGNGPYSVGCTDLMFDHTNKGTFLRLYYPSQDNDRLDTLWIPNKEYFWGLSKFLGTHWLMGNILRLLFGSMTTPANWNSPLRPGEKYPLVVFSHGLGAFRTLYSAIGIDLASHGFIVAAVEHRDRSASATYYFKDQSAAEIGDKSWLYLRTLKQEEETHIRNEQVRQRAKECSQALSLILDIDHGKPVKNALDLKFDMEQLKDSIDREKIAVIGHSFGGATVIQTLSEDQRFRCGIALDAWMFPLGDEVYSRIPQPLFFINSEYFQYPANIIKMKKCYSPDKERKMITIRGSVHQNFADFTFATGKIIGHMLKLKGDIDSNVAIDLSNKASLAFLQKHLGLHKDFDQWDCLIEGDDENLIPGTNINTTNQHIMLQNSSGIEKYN
PAFAH1B2 inh: PAFAH1B2 (human) inhibition | P68402 | recombinant PAFAH1B2, FP-rhodamine activity probe, fluorescence polarization | inhibition, % at 3.39 µM | 340,000 compounds, 1.2% hits | AID 492953;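 active = inhibition above the mean of all tested compounds plus 3 SD, cut at about 24% in these data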;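 also: 0% = enzyme with DMSO and 100% = wells lacking PAFAH1B2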
CTSL1 counter: blocks F. hepatica cathepsin L1 in PFM18AAP counter-screen. AID 1906. recombinant F. hepatica cathepsin L1, Z-Leu-Arg-MCA fluorescence. inhibition, % at 5.96 µM. 300,000 compounds, 0.49% hits;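 active = inhibition above the mean of all tested compounds plus 3 SD, set per screening campaign, cut at about 17% in these data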;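 also: 0% = plate median of test compound wells and 100% = 1 µM Z-Phe-Ala-diazomethylketone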
PAFAH1B3 FP inh: PAFAH1B3 (human) inhibition; recombinant PAFAH1B3, FP-rhodamine probe, fluorescence polarization; inhibition, % at 3.39 µM; 340,000 compounds, 0.28% hits; Q15102;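 active = inhibition above the screen-wide average of all tested compounds plus 3 SD, cut at about 25% in these data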;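 also: 0% = enzyme with DMSO only and 100% = wells lacking PAFAH1B3 protein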
Target sequence (Q15102 whole entry, looked up): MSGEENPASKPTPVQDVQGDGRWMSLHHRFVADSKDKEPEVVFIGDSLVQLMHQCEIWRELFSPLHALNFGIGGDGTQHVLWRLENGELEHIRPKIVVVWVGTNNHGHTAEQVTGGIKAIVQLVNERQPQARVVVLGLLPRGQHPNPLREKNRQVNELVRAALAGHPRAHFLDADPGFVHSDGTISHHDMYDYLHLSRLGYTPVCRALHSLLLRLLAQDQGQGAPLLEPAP
PP5 inh: inhibitors of human protein phosphatase 5 (PP5); P53041; purified PP5c, OMFP substrate fluorescence; inhibition, % at 6.7 µM; 320,000 compounds, 0.18% hits; AID 1987;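 active = inhibition above the campaign's mean inhibition across all tested compounds plus 3 SD, cut at about 9.5% in these data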;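 also: 0% = DMSO only and 100% = 100 µM cantharidin control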
PAFAH2 FP inh: inhibitors of human PAFAH2 | Q99487 | recombinant PAFAH2, FP-rhodamine activity probe, fluorescence polarization | inhibition, % at 3.39 µM | 340,000 compounds, 0.99% hits;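 active = inhibition above the mean over all tested compounds plus 3 SD, cut at about 30% in these data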;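 also: inhibitors block probe labeling of enzyme so polarization drops; 0% = enzyme with DMSO and 100% = wells lacking PAFAH2 protein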
* = called active by the depositor; . = not tested or not shown. Rows were chosen to be rich in hits. Some 3% of all compounds tested hit in one or more screens of this group.

SMILES	pPAFAH FP inh	PAFAH1B2 inh	CTSL1 counter	PAFAH1B3 FP inh	PP5 inh	PAFAH2 FP inh
CCC(C)[C@H](NC(=O)[C@@H]1CSC2c3ccccc3C(=O)N21)C(=O)NCC1CCCO1 (some centres not stated)	-5.7	0.1	17.3*	5.8	-2.4	-2.5
CNS(=O)(=O)c1cccc(C(=O)OCC(=O)c2c(N)n(Cc3ccccc3)c(=O)n(C)c2=O)c1	.	-0.3	.	0.0	.	2.0
CCc1ccc(CNC(=O)C2CCCN(c3nn4c(=O)cc(C)nc4s3)C2)cc1 (configuration not stated)	2.8	2.3	-0.4	-4.3	-0.6	-2.6
O=C(CCl)Nc1nc(-c2ccco2)c(-c2ccco2)s1	21.8	-0.1	21.2*	19.5	2.9	19.7
Cn1cc([N+](=O)[O-])c(C(=O)Nc2ccn(C34CC5CC(CC(C5)C3)C4)n2)n1	-0.8	25.3*	-3.5	1.8	3.1	1.4
CC1CCC(NC(=O)CCCn2sc3ccccc3c2=O)CC1 (configuration not stated)	6.5	-1.2	2.7	7.9	3.1	0.0
CCN1/C(=C/C=C/c2sc3ccccc3[n+]2CC)Sc2ccccc21	-157.0	-242.7	7.5	-377.9	6.5	-267.7
CC(=O)c1ccc(NC(=O)COC(=O)C2CC3C=CC2C3)cc1 (configuration not stated)	6.0	0.6	.	4.0	.	20.3
O=C(OCc1cc(=O)n2ccsc2n1)c1ccccc1O	-0.3	5.0	.	2.0	.	2.7
O=C(Nc1ccccc1NC(=O)c1csnn1)c1csnn1	2.1	-5.3	28.1*	1.9	-1.0	7.4
Cc1nnsc1C(=O)NC(C)C12CC3CC(CC(C3)C1)C2 (configuration not stated)	1.4	29.3*	-0.6	3.1	2.1	4.7
NC(=O)c1ccc(NC(=O)CN2C(=O)NC3(CCCCCCC3)C2=O)cc1	26.4*	2.6	.	11.9	.	8.0
Cc1cccc(NCc2cccc3ccccc23)n1	3.7	3.8	-2.2	-3.1	3.1	3.3
O=c1[nH]cn[nH]1	2.2	2.7	19.0*	12.8	5.6	-1.5
O=C(O)C1(c2ccccc2)CCN(S(=O)(=O)c2cccc(Cl)c2)CC1	3.4	12.8	-0.1	-0.5	0.5	2.8
O=[N+]([O-])c1ccccc1C(O)Cc1ccccn1 (configuration not stated)	.	5.2	.	0.1	.	2.5
O=C1S/C(=C\c2ccc(O)c([N+](=O)[O-])c2)C(=O)N1c1ccccc1Cl	33.5*	3.0	5.2	20.7	1.3	26.6
Cc1cccc(NC(=O)c2cc(-c3cccnc3)nc3c(C)cccc23)n1	-1.6	0.0	-3.1	0.6	0.6	6.8
CC(C)(C)CC(C)(C)c1ccc(OCCOCC[N+](C)(C)Cc2ccccc2)cc1	25.8*	21.3	9.1	-8.5	2.2	1.9
O=C(CNC(=O)c1ccco1)OCc1ccccc1F	-0.5	2.6	.	3.0	.	9.4
C/C(=N/NC(N)=S)c1cc2ccc(O)cc2oc1=O	-0.3	3.1	20.0*	6.2	-0.6	2.0
Nc1n[nH]c2c1C1(CCCCC1)Cc1ccccc1-2	-0.8	31.8*	1.0	7.4	2.2	0.8
Fc1ccc(-c2n[nH]c(=S)n2Cc2ccccc2)cc1	2.0	28.2*	-1.7	7.6	1.6	-5.0
Cc1nc2cc(N3CCCCC3)c(NC(=O)c3ccncc3)cc2c(=O)n1Cc1ccc(Cl)cc1	-2.2	.	1.9	.	0.7	.
N#C/C(=C/c1ccc(O)c(O)c1)C(=O)NCc1ccc(Cl)cc1	29.9*	53.4*	1.1	11.5	2.5	35.2*
SMILES	pPAFAH FP inh	PAFAH1B2 inh	CTSL1 counter	PAFAH1B3 FP inh	PP5 inh	PAFAH2 FP inh
CCCOC(=O)c1ccc(Oc2c(-c3ccc(OC)cc3O)n[nH]c2C)cc1	16.8	2.1	0.1	5.1	0.9	-7.4
N#C/C(=N\Nc1cccc(Cl)c1)C(=O)c1ccccc1	26.0*	1.9	6.7	-3.4	2.7	22.4
COc1cccc(CNC(=O)CN(C)S(=O)(=O)c2ccc3c(c2)n(C)c(=O)c(=O)n3C)c1	6.3	4.8	-0.7	0.7	0.6	0.6
COc1ccc([N+](=O)[O-])cc1NC(=O)COC(=O)C=C(C)C	2.2	-6.6	-11.6	3.8	1.0	-32.1
CCn1cc([N+](=O)[O-])c(C(=O)Nc2ccn(C34CC5CC(CC(C5)C3)C4)n2)n1	-3.1	29.0*	-0.2	9.2	1.6	1.1
COc1cc(OC)cc(C(=O)OCC(=O)Nc2ccc(N3CCCCC3)cc2)c1	1.4	-0.2	-6.4	5.3	-3.1	4.7
N#CC1(NC(=O)COC(=O)C2=COCCO2)CCCCC1	2.8	18.6	.	32.5*	2.3	92.2*
O=C(COC(=O)C1CC2C=CC1C2)Nc1ccc2c(c1)OC(F)(F)O2 (configuration not stated)	26.4*	0.2	-0.7	1.1	2.6	46.1*
CC(=O)c1cc2c(cc1NC(=O)c1ccco1)OCCO2	2.7	-0.4	37.8*	-0.8	1.3	0.3
CCN(CC)c1nc(-c2ccccn2)nc(-c2ccccc2)c1C#N	0.1	3.8	-0.4	-2.2	4.1	5.4
CC(C)C[C@H](N)c1nnc(S(=O)(=O)Cc2ccc(F)cc2)o1	3.8	3.4	53.8*	5.2	1.3	3.7
O=c1cc(CSc2ccc(S(=O)(=O)N3CCCCC3)cn2)nc2sccn12	9.7	25.0*	1.4	9.0	-1.6	5.7
Cc1ccc(C)c(OCCC(=O)OCC(=O)NCc2ccc(F)cc2)c1	29.9*	3.8	-23.2	6.4	3.9	6.5
O=C1NCCN1C(=O)c1ccco1	3.9	3.1	20.7*	9.7	0.9	6.5
Cc1c(OCC(=O)NC(Cc2ccc(Cl)cc2)C(=O)O)ccc2c1oc(=O)c1ccccc12 (configuration not stated)	-2.4	-0.4	2.4	8.4	0.7	2.8
CC(OC(=O)c1ccc(Cl)c(S(N)(=O)=O)c1)C(=O)NCc1ccc2c(c1)OCO2 (configuration not stated)	2.8	4.9	-1.6	-2.8	0.5	-1.4
CCOC(=O)c1c(-n2c(C)cc(C=O)c2C)sc2c1CCCC2	8.6	6.5	1.5	7.0	1.2	-6.4
CCOC(=O)c1c(NC(=O)C2C3C=CC(C3)C2C(=O)O)sc2c1CCC(CC)C2 (configuration not stated)	6.1	17.3	5.0	-2.5	1.6	0.8
Cc1nn(-c2ccccc2)c2c1CC(=O)Nc1ccccc1-2	.	31.1*	.	14.6	.	-3.6
CCOC(=O)c1c(C)[nH]c(C(=O)COC(=O)CNC(=O)C2CCCCC2)c1C	-2.4	3.6	27.2*	-1.0	0.3	-4.3
O=C(CN1CCN(S(=O)(=O)c2ccc(Br)cc2)CC1)Nc1ccc(F)cc1	-1.6	28.2*	0.0	0.8	4.5	5.8
COCCNc1ncnc2c1[nH]c1ccccc12	28.1*	5.3	5.8	5.6	4.7	-3.0
COC(=O)c1sc(-c2ccc(C(C)(C)C)cc2)cc1NC(=O)CSCC(=O)O	32.2*	2.3	9.3	3.7	0.4	5.3
COc1ccc(C2CC(c3ccccc3C(F)(F)F)=NN2c2ccc(S(N)(=O)=O)cc2)cc1 (configuration not stated)	26.4*	2.0	.	5.4	.	6.0
C=CCn1c(CNS(=O)(=O)c2ccc(Br)cc2)n[nH]c1=S	4.1	18.9	-0.3	7.1	-1.6	7.7
